Where “and” joins values, the source holds several entries; their conditions need not be identical. Equal entries are not always repeated. Inconclusive results are not listed. A call without a number means that no potency is given here. The source holds several records for some structures; these can differ, active in one and inactive in another. Calls of active or inactive are those of the source. Calls come from the whole dose curve; as a rule, active = well fitted curve in the direction sought with a large enough effect in the repeat runs; inconclusive = weak or mixed curves; inactive = no such curve, though single readings can be large; an effect the other way counts as inactive or inconclusive.
Legend:
[1] = A CellTox Green Cytotoxicity Assay to monitor cytotoxicity in HEK293 cells - 32 hour (AID 1224881); note: nearly all actives have a fitted effect of over 40% in size; note: potency is the fitted concentration of half-maximal effect
In short: (§1)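 Seeding of HEK293 cells together with cytotoxicity dye preceded a 5 h incubation at 37 C/5% CO2. Test compounds in DMSO were then added and fluorescence monitored across 40 h.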

[2] = A CellTox Green Cytotoxicity Assay to monitor cytotoxicity in HepG2 cells - 0 hour (AID 1224882); note: nearly all actives have a fitted effect of over 35% in size
In short: (§2)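 Nonlytic assay: viable cells exclude the dye, so fluorescence scales with cell death. HepG2 at 600 cells/well, compounds added after 5 h, signal read across 40 h.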

[3] = A CellTox Green Cytotoxicity Assay to monitor cytotoxicity in HepG2 cells - 32 hour (AID 1224883); note: nearly all actives have a fitted effect of over 50% in size; note: potency is the fitted concentration of half-maximal effect
In short: as §2

[4] = A CellTox Green Cytotoxicity Assay to monitor cytotoxicity in HEK293 cells - 16 hour (AID 1224888); note: nearly all actives have a fitted effect of over 35% in size; note: potency is the fitted concentration of half-maximal effect
In short: as §1

[5] = A CellTox Green Cytotoxicity Assay to monitor cytotoxicity in HepG2 cells - 8 hour (AID 1224890); note: nearly all actives have a fitted effect of over 45% in size; note: potency is the fitted concentration of half-maximal effect
In short: as §2

[6] = A CellTox Green Cytotoxicity Assay to monitor cytotoxicity in HEK293 cells - 8 hour (AID 1224884); note: nearly all actives have a fitted effect of over 35% in size; note: potency is the fitted concentration of half-maximal effect
In short: as §1

[7] = qHTS RealTime-Glo MT Cell Viability Assay in HEK293 cells - 24 hour (AID 1224886); note: nearly all actives have a fitted effect of over 50% in size; note: potency is the fitted concentration of half-maximal effect
In short: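 Assay medium contained NanoLuc luciferase plus cell-permeant prosubstrate, added with HEK293 cells at 600 cells/well. After 5 h at 37 C/5% CO2 compounds were added; plates stayed at 37 C for 40 h with serial luminescence reads.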

[8] = qHTS RealTime-Glo MT Cell Viability Assay in HepG2 cells - 16 hour (AID 1224885); note: nearly all actives have a fitted effect of over 50% in size; note: potency is the fitted concentration of half-maximal effect
In short: (§3)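 qHTS, HepG2, 600 cells/well, RealTime-Glo (NanoLuc + prosubstrate) added with cells; 5 h preincubation; DMSO compound addition; 37 C; luminescence at 0/8/16/24/32/40 h.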

[9] = qHTS RealTime-Glo MT Cell Viability Assay in HEK293 cells - 8 hour (AID 1224887); note: nearly all actives have a fitted effect of over 50% in size; note: potency is the fitted concentration of half-maximal effect
In short: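 Tox21 screen in HEK293 using RealTime-Glo MT chemistry, with cells and reagent co-dispensed. Luminescence proportional to viable cell number was captured at intervals during 40 h compound exposure at 37 C.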

[10] = qHTS RealTime-Glo MT Cell Viability Assay in HepG2 cells - 0 hour (AID 1224889); note: nearly all actives have a fitted effect of over 50% in size; note: potency is the fitted concentration of half-maximal effect
In short: as §3

Compound | Potency [1] | Potency [2] | Potency [3] | Potency [4] | Potency [5] | Potency [6] | Potency [7] | Potency [8] | Potency [9] | Potency [10]
COC(=O)N(C(=O)N1CO[C@@]2(C(=O)OC)Cc3cc(Cl)ccc3C2=N1)c1ccc(OC(F)(F)F)cc1 | inactive | inactive | inactive | inactive | inactive |  |  |  |  | 
COc1cccc2c1C(=O)c1c(O)c3c(c(O)c1C2=O)C[C@@](O)(C(=O)CO)CC3OC1CC(N2CCOC(OC)C2)C(O)C(C)O1 (stereo not given in full) | inactive | inactive | 0.0425 µM (active) |  | 21.3 µM (active) | inactive | 0.0535 µM (active) |  |  | 
CC(C)CCCCCOC(=O)c1ccccc1C(=O)OCCCCCC(C)C | inactive | inactive |  | inactive | inactive | inactive | inactive | inactive | inactive | inactive
O=c1[nH]c2ccccc2n1C1CCN(CCCC(c2ccc(F)cc2)c2ccc(F)cc2)CC1 | 49 µM (active) and inactive | inactive |  | inactive |  | inactive | 12.3 µM (active) and 16.9 µM (active) | 49 µM (active) and inactive | 15.5 µM (active) | inactive
C[C@@H]1O[C@@H](O[C@H]2C[C@@H](O)[C@]3(CO)[C@H]4[C@H](O)C[C@]5(C)[C@@H](C6=CC(=O)OC6)CC[C@]5(O)[C@@H]4CC[C@]3(O)C2)[C@H](O)[C@H](O)[C@H]1O | inactive | inactive | inactive | inactive | inactive | inactive |  |  |  | 
O=C1NCN(c2ccccc2)C12CCN(CC1COc3ccccc3O1)CC2 (stereo not given) | inactive | inactive | inactive | inactive | inactive | inactive |  |  |  | inactive
CC(C)(C)C(O)C(Oc1ccc(-c2ccccc2)cc1)n1cncn1 (stereo not given) | inactive | inactive |  | inactive | inactive | inactive | 43.6 µM (active) | inactive |  | inactive
[Cd+2].[Cl-].[Cl-] | 44 µM (active) and 15.5 µM (active) | inactive | 22.1 µM (active) and 24.5 µM (active) | inactive | inactive | inactive |  |  | inactive | inactive
CN(C)[C@@H]1C(=O)C(C(N)=O)=C(O)[C@@]2(O)C(=O)C3=C(O)c4c(O)ccc(Cl)c4[C@@](C)(O)[C@H]3C[C@@H]12 | inactive | inactive | inactive | inactive | inactive | inactive |  |  | inactive | inactive
CC(=[OH+])/C=C(/C)[O-].CC(=[OH+])/C=C(\C)[O-].CC(=[OH+])/C=C(\C)[O-].[Al] | inactive | inactive |  | inactive | inactive | inactive | inactive | inactive | inactive | inactive
C1CCC2CCCCC2C1 (stereo not given) | inactive | inactive |  | inactive | inactive | inactive | inactive | inactive | inactive | inactive
Clc1ccc(CSC(Cn2ccnc2)c2ccc(Cl)cc2Cl)cc1 (stereo not given) | inactive | inactive | inactive | inactive |  | inactive |  |  |  | inactive
Clc1ccc(CO/N=C(\Cn2ccnc2)c2ccc(Cl)cc2Cl)c(Cl)c1 | inactive | inactive |  | inactive |  | inactive | 21.3 µM (active) | 21.3 µM (active) | 19 µM (active) | inactive
BrCBr | inactive | inactive |  | inactive | inactive | inactive | inactive | inactive | inactive | 
Cc1cc(Cl)ccc1O[C@H](C)C(=O)O | inactive | inactive |  | inactive | inactive | inactive | inactive | inactive | inactive | inactive
O=c1ssc(Cl)c1Cl | 24.5 µM (active) | inactive | 19.5 µM (active) | 38.9 µM (active) |  |  | 15.5 µM (active) | 21.9 µM (active) |  | 43.6 µM (active)
CC(C)N1C(=O)N(c2ccccc2)CSC1=NC(C)(C)C | inactive | inactive | inactive | inactive | inactive | inactive | 19.5 µM (active) |  |  | 
CC(=O)[O-].CC(=O)[O-].[Hg+2] | 7.76 µM (active) | inactive | 1.74 µM (active) | 24.5 µM (active) | 3.09 µM (active) | 43.6 µM (active) |  |  |  | 30.9 µM (active)
Fc1ccc(Oc2ccnc3cc(Cl)cc(Cl)c23)cc1 | inactive | inactive |  | inactive | inactive | inactive | 11 µM (active) | inactive |  | inactive
CC1CCC(C(C)C)C(OC(=O)c2ccccc2N)C1 (stereo not given) | 38.4 µM (active) | inactive |  |  | inactive | 48.3 µM (active) | 34.2 µM (active) | inactive | 34.2 µM (active) | inactive
CCN | inactive | inactive |  | inactive | inactive | inactive | inactive | inactive | inactive | inactive
CC1(C)CN=C(NN=C(/C=C/c2ccc(C(F)(F)F)cc2)/C=C/c2ccc(C(F)(F)F)cc2)NC1 | 54.9 µM (active) | inactive | 17.4 µM (active) |  |  |  | 43.6 µM (active) |  |  | inactive
c1cc[c]([Sb]([c]2ccccc2)[c]2ccccc2)cc1 | inactive | inactive | inactive | inactive | inactive | inactive |  |  |  | inactive
CN(C)C1CSSSC1 | inactive | inactive | inactive | inactive | inactive |  | inactive | inactive |  | inactive
